# Compound activity as filed in PubChem.
# HCV inhibitor: blocks hepatitis C virus | Huh7.5.1 HCVcc-Cre infection, luciferase reporter, 44 h | 340,000 tested, 3.4% active | Potency, µM (highest dose often 41.8 µM), without a hit: top-dose activity change, negative = inhibition, usual class: inhibitors | AID 651820; further: potency means the concentration at half of the fitted maximal effect
#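 Infectious HCV cell culture screen: compound-treated cells (1,000/well, pre-plated 4 h) are infected with HCVcc-Cre at roughly 0.5 moi and grown 44 h. Infection is quantified by luciferase signal after 15 min substrate incubation at room temperature.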
# Pf growth 48h: P. falciparum growth inhibition at 48 hours (one generation); P. falciparum luciferase growth in erythrocytes, 48 h; Potency, µM (top dose mostly 28.7 µM), inactives show at the highest dose activity change, negative = inhibition, usual class: inhibitors; 310,000 tested, 5.9% active; AID 504832; further: potency means the concentration at half of the fitted maximal effect
#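 In quantitative HTS format, infected erythrocytes bearing luciferase-reporter parasites were treated for a single generation at 37 C. Luminescence after adding detection reagent served as the growth measure.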
# Pf growth 96h: inhibits malaria parasite growth, 96 h. P. falciparum luciferase reporter growth, 96 h. Potency, µM (top dose mostly 28.7 µM), without a hit: at the top dose activity change, negative = inhibition, actives largely listed as inhibitors. 320,000 tested, 6.9% active; further: potency means the concentration at half of the fitted maximal effect
#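 Parasite growth measured via integrated firefly luciferase reporter in P. falciparum. Infected erythrocytes at 2% hematocrit, 0.05% parasitemia final were treated 96 hours at 37 C under 5% CO2, and luminescence was read.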
# HCMV antiviral: human cytomegalovirus inhibition; 410,000 tested, 4.5% active; activity change, negative = inhibition, % at 57.5 µM; HFF cells, HCMV-luciferase reporter, 72 h; active compounds read low; in the data active means activity change below about -60%; inconclusive means no clear call, values can overlap the other calls; inactive means above about -39%
#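 After 16 h attachment at 37C, HFF cells received test compound and HCMV-luciferase (1 PFU/cell); reporter luminescence read 72 h later, data normalized against buffer-only and known inhibitor Salinomycin.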
# LASV entry inh: Lassa virus entry inhibition. Lassa virus pseudotype entry inhibition, cell reporter. Potency, µM (highest dose often 37.9 µM), without a hit: at the top dose activity change, negative = inhibition, actives largely listed as inhibitors. 300,000 tested, 1.2% active; calls by dose curve; tested in HEK293 cells; further: potency means the concentration at half of the fitted maximal effect; nearly all actives have a fitted effect of over 50% in size
# MARV entry inh: blocks Marburg virus binding to or entry into cells; Marburg virus pseudotyped entry inhibition, cell reporter; Potency, µM (highest dose often 37.8 µM), for the others: at the highest dose activity change, negative = inhibition, usual class: inhibitors; 300,000 tested, 1.8% active; AID 540276; calls by dose curve; tested in HEK293 cells; further: potency means the concentration at half of the fitted maximal effect
# An asterisk follows results filed as active; ? = inconclusive; nt = no result given; [ ] = remark or other dose. The list is not random: actives were taken first. Their share in the collection is about 14%. Unless noted, the call rests on the fitted dose curve; in most records, active means well fitted inhibition curve with a large enough effect; inconclusive means small, poorly fitted or top-dose-only effect, or another doubt; inactive means no such curve, though single readings can be large or run the other way. On the % scale 0 is the no-effect control and ±100 the full control effect.
SMILES,HCV inhibitor,Pf growth 48h,Pf growth 96h,HCMV antiviral,LASV entry inh,MARV entry inh
Cc1cc(NC(=O)CCc2ccc(-c3ccccc3)o2)no1,-5%,?,0%,-102*,?,?
CCCOc1cccc(-c2cc(C(=O)N/N=C/c3cccnc3)c3ccccc3n2)c1,-13%,?,?,-83*,?,?
CCOC(=O)c1cc(-c2ccccc2C)nn1CC1CC(c2cccnc2)=NO1 (stereo not drawn),?,nt,nt,7,nt,nt
O=[N+]([O-])c1ccc(O)c(/C=N/Nc2ccc(Cl)nn2)c1,4µM*,0.41µM*,0.37µM*,-101*,?,0.13µM*
COc1cc(OC)cc(C(=O)N2CCC(c3ccncc3)CC2)c1,nt,nt,nt,6,-26%[46.1 µM],nt
Cc1ccccc1OCC(=O)Nc1ccc(N2CCN(C(=O)c3ccco3)CC2)cc1,?,?,5%,-73*,?,?
CN1CCc2nc3ccccc3c(C(=O)OCC(=O)N(CCC#N)c3ccccc3)c2C1,-22%,?,13µM*,-22,?,?
CCOc1ccc(S(=O)(=O)N(CC(=O)NCc2ccccc2OC)c2ccccc2)cc1,nt,nt,nt,-62*,?,?
Cc1ccc(-n2nc(-c3ccc(F)cc3)c3cnc4cc5c(cc4c32)OCO5)cc1C,nt,nt,nt,18,-10%[46.1 µM],8%[46.1 µM]
CC(C)N1C(=O)CC[C@@H](S(=O)(=O)c2ccccc2)[C@@H]1/C=C/c1ccccc1,nt,nt,nt,23,nt,nt
Cc1nn(CCCC(=O)Nc2cc(Oc3ccccc3)cc([N+](=O)[O-])c2)c(C)c1[N+](=O)[O-],?,-13%,53%,3,4%,?
Nc1ncn(C2O[C@H](CO)[C@@H](O)[C@H]2O)c(=O)n1 (stereo partly drawn),7%,17%,111%,nt,nt,nt
COc1cc(/C=N/NC(=O)c2cc(-c3cccc(OC(C)C)c3)nc3ccccc23)ccc1O,?,nt,nt,-61*,3.5µM*,3.5µM*
COc1ccc(NC(=O)Cn2c(=O)n(-c3ccc(OC)cc3OC)c(=O)c3c(C)c(C)sc32)cc1,2%,?,12µM*,-29,?,?
Cc1cc(C)nc(NC(N)=NC(C)c2ccccc2)n1 (stereo not drawn),1%,15µM*,?,-17,1%,?
Cc1[nH]c2ccccc2c1/C=C/c1nc2ccccc2c(=O)[nH]1,-24%,?,?,96,?,?
CCN(CC(O)COCc1ccc(Cl)cc1)C1CCCCC1 (stereo not drawn),?,10µM*,?,-13,-47%,?
Cc1ccc(S(=O)(=O)N(C)C)cc1NC(=O)CN1C(=O)NC2(CCCCCCC2)C1=O,-2%,-9%,?,-18,20%,0%
CCOC(=O)c1c(C)[nH]c(C)c1C(=O)COC(=O)c1cccc(S(=O)(=O)NC)c1,-25%,4%,25%,36,15%,-5%
Cc1nn(CC(=O)NCCCN2CCCCC2C)c(=O)c2cccn12 (stereo not drawn),21%,28%,-6%,?,0%[46.1 µM],27%[46.1 µM]
COc1ccc(S(=O)(=O)c2c(O)c(C)cc(NS(=O)(=O)c3ccc(Cl)cc3)c2C(C)C)cc1,nt,nt,nt,?,-13%[46.1 µM],?
C/C(CCC(=O)OC[C@@H]1O[C@H](C#Cc2ccccc2)C=C[C@@H]1Oc1ccc(C)cc1)=N/OC[C@@H](O)COCc1ccco1,nt,nt,nt,nt,nt,-10%[14.2 µM]
O=C(Cc1ccc(Cl)cc1Cl)Nc1ccc(OC(F)F)c(Cl)c1,?,3%,8%,?,-3%,?
S=c1[nH]nc(COc2ccccc2)n1/N=C/C=C/c1ccco1,6%,65%,109%,21,0.79µM*,-16%[46.1 µM]
CCOC(=O)c1c(S(=O)(=O)N2CCCC(C)C2)c(C)n(C)c1C (stereo not drawn),17%,?,?,?,nt,nt
SMILES,HCV inhibitor,Pf growth 48h,Pf growth 96h,HCMV antiviral,LASV entry inh,MARV entry inh
CCOc1ccccc1NC(=O)Cn1cnc2onc(-c3ccc(F)cc3)c2c1=O,nt,nt,nt,5,-1%[46.1 µM],nt
COc1ccccc1C(=O)NCCC(=O)N1CCN(S(=O)(=O)c2ccc(Cl)cc2)CC1,12%,?,13µM*,0,nt,nt
Cc1ccc(C)c(N2CCN(C(=O)C3CCN(S(=O)(=O)c4c(C)noc4C)CC3)CC2)c1,?,?,?,-68*,nt,2%
CCc1nc2sc3c(c2c(=O)n1CCO)CCC3,-4%,1%,-1%,17,?,6%[46.1 µM]
COc1cc2[nH]c(C)c(-c3ccccc3)c(=O)c2cc1Cl,nt,nt,nt,25,nt,nt
CCN1CCN(C(=O)C(NS(=O)(=O)c2ccc3nc(C)sc3c2)C(C)C)CC1 (stereo not drawn),14%,nt,9.3µM*,?,nt,nt
CCC1(c2ccccc2)CCC(=O)NC1=O (stereo not drawn),nt,19µM*,?,nt,nt,nt
CCCCOC(=O)c1ccc(NC(=O)COC(=O)C2CC2C)cc1 (stereo not drawn),nt,nt,nt,21,nt,nt
COc1ccc(CN2CCC(C)(Oc3ccc(C(C)=O)cc3)C2)c2ccccc12 (stereo not drawn),nt,nt,nt,-6,nt,nt
Cc1ccc(C(=O)Nc2ccccc2SCC2CSc3nc4ccccc4c(=O)n32)cc1 (stereo not drawn),-9%,?,?,-85*,7.1µM*,3.2µM*
Cc1ccc(C)c(N(C)S(=O)(=O)c2ccc3[nH]cc(C(=O)NC4CCCC4)c(=O)c3c2)c1,nt,nt,nt,-75*,-6%[46.1 µM],nt
O=C(CCn1cccc1)Nc1cccc(F)c1,13%,13%,12µM*,-14,5%,13%
O=C(N/N=C\c1cccs1)c1sccc1-n1cccc1,-26%,?,13µM*,-40,-2%[46.1 µM],1%[46.1 µM]
O=C(Nc1ccncc1)c1c(Cl)cccc1Cl,-15%,?,?,-66*,nt,nt
COc1cccc(-n2c(SCc3ccc(F)cc3)nc3c([nH]c4ccccc43)c2=O)c1,nt,nt,nt,-22,?,nt
O=C(C[n+]1cccc(CNC(=O)c2ccc(OC(F)F)cc2)c1)Nc1cc(C(F)(F)F)ccc1Cl,?,1.7µM*,0.93µM*,41,-1%,7%
C/C(CCC1CC(C)(C)OC1=O)=N\NC(N)=S (stereo not drawn),12%,28%,-30%,-93*,22%,?
O=C(NCc1nnc(SCc2ccccc2)n1-c1ccccc1)C12CC3CC(CC(C3)C1)C2,?,?,?,31,-25%,-24%
CC(C)CC1Nc2ncnc(N3CCOCC3)c2N(Cc2ccccc2)C1=O (stereo not drawn),5%,nt,nt,1,nt,nt
NC(=O)C1CCN(C(=O)Cn2c(-c3cccs3)cc3ccccc32)CC1,nt,nt,nt,31,-11%[46.1 µM],nt
CCCN1C(C(=O)c2ccccc2)=C(OC(=O)c2ccc(OC)cc2)c2ccccc2S1(=O)=O,nt,nt,nt,?,-25%[46.1 µM],-11%[46.1 µM]
